# Results reported in PubChem BioAssay (NCATS).
# Inconclusive results are not listed. A call without a number means that no potency is given here. Active and inactive are the calls of the source. The call rests on the fitted dose curve; in most records, active means well fitted curve in the direction sought with a large enough effect; inconclusive means small, poorly fitted or top-dose-only effect, or another doubt; inactive means no such curve, though single readings can be large; an effect the other way counts as inactive or inconclusive.
# How the values were obtained:
# [1] = P-glycoprotein substrates identified in KB-8-5-11 adenocarcinoma cell line, qHTS therapeutic library screen (AID 1346987); further: nearly all actives have a fitted effect of over 65% in size; further: potency means the concentration at half of the fitted maximal effect
# Summary of the method: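 In this qHTS, P-gp-rich KB-8-5-11 cells received library compounds across a concentration range. Viability was quantified by luminescence after 72 h at 37 degree C.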
# [2] = NS1 protein of Zika virus - qHTS assay to identify small molecule inhibitors in human HEK 293 cells (AID 1347053); further: series mostly up to about 46 µM; nearly all actives have a fitted effect of over 55% in size
# Summary of the method: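 Readout was TR-FRET using paired anti-NS1 antibodies after 24 h infection of HEK 293 cells with ZIKV MR766 (MOI = 0.5). Compound preceded virus by 1 h; reduced signal reflects lower NS1 expression.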
# [3] = qHTS of pediatric cancer cell lines to identify multiple opportunities for drug repurposing: Primary screen for TC32 cells (AID 1347089); further: nearly all actives have a fitted effect of over 60% in size; further: potency means the concentration at half of the fitted maximal effect
# Summary of the method: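 In the primary qHTS, MIPE compounds were tested at 11 concentrations (0.78 nM to 46 µM) and NPC compounds at 8 (0.59 nM to 46 µM) on TC32 cells for 48 h. CellTiter-Glo luminescence gave viability.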
# [4] = qHTS of pediatric cancer cell lines to identify multiple opportunities for drug repurposing: Primary screen for SJ-GBM2 cells (AID 1347091); further: potency means the concentration at half of the fitted maximal effect
# Summary of the method: (§1)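 Viability measured as metabolically active cells via CellTiter-Glo luminescence following 48 hours of compound exposure, 11-point dilutions in confirmatory testing. 500-1,000 cells/well plated 5 hours before dosing; controls were DMSO and 2.3 µM bortezomib.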
# [5] = qHTS of pediatric cancer cell lines to identify multiple opportunities for drug repurposing: Primary screen for A673 cells (AID 1347092); further: nearly all actives have a fitted effect of over 45% in size; further: potency means the concentration at half of the fitted maximal effect
# Summary of the method: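 48 h compound exposure, A673, 500-1,000 cells/well, 37 degrees C/5% CO2. MIPE: 11-point, 0.78 nM-46 µM; NPC: 8-point, 0.59 nM-46 µM (final). Readout CellTiter-Glo luminescence after 15 min RT.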
# [6] = qHTS of pediatric cancer cell lines to identify multiple opportunities for drug repurposing: Primary screen for SK-N-MC cells (AID 1347093); further: potency means the concentration at half of the fitted maximal effect
# Summary of the method: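 Metabolically active cells were quantified by ATP-dependent luminescence (CellTiter-Glo, 15 min at room temperature) following 48 h treatment. Cells had been plated at 500-1,000 per well and settled for 5 h beforehand.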
# [7] = qHTS of pediatric cancer cell lines to identify multiple opportunities for drug repurposing: Primary screen for BT-37 cells (AID 1347094); further: potency means the concentration at half of the fitted maximal effect
# Summary of the method: (§2)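 Cells plated at 500-1,000/well in growth medium, compounds added after 5 h. MIPE tested at 11 points (from 0.78 nM), NPC at 8 points (from 0.59 nM). CellTiter-Glo luminescence after 48 h; concentration-response curves from primary screen.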
# [8] = qHTS of pediatric cancer cell lines to identify multiple opportunities for drug repurposing: Primary screen for U-2 OS cells (AID 1347096); further: nearly all actives have a fitted effect of over 50% in size
# Summary of the method: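 Viability after 48 h compound treatment at 37C, 500-1,000 cells/well, read as ATP luminescence with CellTiter-Glo. Primary screens used 11-point (MIPE, 0.78 nM-46 µM) or 8-point (NPC, 0.59 nM-46 µM) final concentrations; follow-up screens used 11-point dilutions.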
# [9] = qHTS of pediatric cancer cell lines to identify multiple opportunities for drug repurposing: Primary screen for Saos-2 cells (AID 1347097); further: nearly all actives have a fitted effect of over 40% in size; further: potency means the concentration at half of the fitted maximal effect
# Summary of the method: as §2
# [10] = qHTS of pediatric cancer cell lines to identify multiple opportunities for drug repurposing: Primary screen for SK-N-SH cells (AID 1347098); further: nearly all actives have a fitted effect of over 65% in size; further: potency means the concentration at half of the fitted maximal effect
# Summary of the method: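 Cells (500-1,000/well) rested 5 h, then received compounds for 48 h; metabolically active cells were measured by CellTiter-Glo luminescence. Final concentrations spanned up to 46 µM (MIPE, 11-point) or 0.59 nM-46 µM (NPC, 8-point) in primary screens, 11-point in follow-ups.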
# [11] = qHTS of pediatric cancer cell lines to identify multiple opportunities for drug repurposing: Primary screen for NB-EBc1 cells (AID 1347095); further: potency means the concentration at half of the fitted maximal effect
# Summary of the method: as §2
# [12] = qHTS of pediatric cancer cell lines to identify multiple opportunities for drug repurposing: Primary screen for DAOY cells (AID 1347090); further: series mostly up to about 46 µM; nearly all actives have a fitted effect of over 55% in size
# Summary of the method: as §1
SMILES,Potency [1],Potency [2],Potency [3],Potency [4],Potency [5],Potency [6],Potency [7],Potency [8],Potency [9],Potency [10],Potency [11],Potency [12]
COC(=O)N1CCN(Cc2cccc(NC(=O)Nc3ccc(C)nc3)c2F)CC1,inactive,inactive,inactive,inactive,inactive,inactive,inactive,inactive,inactive,inactive,,
CC1(C)OC2CC3C4CC(F)C5=CC(=O)C=CC5(C)C4C(O)CC3(C)[C@]2(C(=O)CO)O1 (some centres undefined),inactive,inactive,inactive,inactive,inactive,,inactive,inactive,inactive,inactive,inactive,
N#CC(c1ccc(Cl)cc1)c1c(Cl)cc(-n2ncc(=O)[nH]c2=O)cc1Cl (centres undefined),inactive,inactive,inactive,23.5 µM (active),11.8 µM (active),9.35 µM (active),,,9.35 µM (active),,8.33 µM (active),
C[C@@H](O)[C@H]1C(=O)N2C(C(=O)OCOC(=O)C(C)(C)C)=C(SC3CN(C4=NCCS4)C3)[C@H](C)[C@H]12,inactive,inactive,inactive,inactive,,,inactive,inactive,inactive,inactive,inactive,inactive
COc1cc(F)c(C(C)C)cc1-c1ccc(C(F)(F)F)cc1CN1C(=O)O[C@H](c2cc(C(F)(F)F)cc(C(F)(F)F)c2)[C@@H]1C,inactive,inactive,inactive,,,inactive,,inactive,inactive,,14.8 µM (active),inactive
CCNC(=O)[C@H]1O[C@@H](n2cnc3c(N)nc(NCCc4ccc(CCC(=O)O)cc4)nc32)[C@H](O)[C@H]1O,inactive,inactive,inactive,inactive,inactive,inactive,inactive,inactive,,inactive,inactive,
CN1[C@H]2CC[C@H]1CC(OC(=O)c1c[nH]c3ccccc13)C2 (some centres undefined),inactive,inactive,inactive,inactive,inactive,,inactive,inactive,,24.1 µM (active),,
CCOC(=O)[C@H](CCc1ccccc1)N[C@@H](C)C(=O)N1CCCC1C(=O)O (some centres undefined),inactive,inactive,inactive,inactive,18.7 µM (active),8.33 µM (active),,inactive,inactive,,,
C[C@]12C=CC(=O)C=C1CC[C@@H]1[C@@H]2[C@@H](O)C[C@@]2(C)[C@@H]1CC[C@]2(O)C(=O)CO,inactive,inactive,inactive,,,29.6 µM (active),,inactive,inactive,,14.8 µM (active),
O=C(Nc1cccc(Cl)c1)Nc1ncc(CCNc2ncnc3ccsc23)s1,1.16 µM (active),inactive,0.739 µM (active),,14.8 µM (active),,,inactive,2.96 µM (active),,,
CCC(=O)NCC[C@@H]1CCc2ccc3c(c21)CCO3,inactive,inactive,inactive,inactive,,,inactive,inactive,,inactive,inactive,
OC[C@H]1O[C@@H](OCCc2ccc(O)cc2)[C@H](O)[C@@H](O)[C@H]1O,inactive,inactive,inactive,inactive,,26.4 µM (active),,inactive,,,,
CC(C)c1onc(-c2c(Cl)cccc2Cl)c1COc1ccc(C=Cc2cccc(C(=O)O)c2)c(Cl)c1,inactive,inactive,inactive,,,16.6 µM (active),,inactive,inactive,,,
C=C1c2cccc(O)c2C(O)=C2C(=O)[C@@]3(O)C(O)=C(C(N)=O)C(=O)[C@@H](N(C)C)[C@@H]3[C@@H](O)[C@H]12,inactive,inactive,inactive,inactive,,,,inactive,,,inactive,
COc1cc2c(cc1OC)[C@@H]1Cc3ccc(OC)c(OC)c3CN1CC2,inactive,inactive,inactive,inactive,,inactive,,inactive,inactive,,,
COc1cc(Cl)cn2c(-c3cccc(NC4CNC4)n3)cnc12,inactive,inactive,inactive,5.26 µM (active),,2.96 µM (active),,,,,2.96 µM (active),
CCn1c(-c2nonc2N)nc2cncc(CNC3CCNCC3)c21,inactive,inactive,inactive,,14.8 µM (active),inactive,,inactive,11.8 µM (active),,,
Oc1ccc(C=Cc2cc(O)cc(O)c2)cc1,inactive,inactive,inactive,18.7 µM (active),,11.8 µM (active),21.7 µM (active),inactive,29.6 µM (active),,,
Cc1ccc(C(=O)N(CCCN)[C@@H](c2nc3cc(Cl)ccc3c(=O)n2Cc2ccccc2)C(C)C)cc1,0.118 µM (active),inactive,0.0165 µM (active),0.001 µM (active),,0.0017 µM (active),,inactive,0.001 µM (active),inactive,,
Cc1cc(CS(=O)(=O)c2ccccc2)cc(OCc2ccc(CN3CCC[C@H]3CO)cc2)c1,4.18 µM (active),inactive,inactive,,5.9 µM (active),2.64 µM (active),,inactive,,,inactive,
